# Data published in ChEMBL document CHEMBL4513216, “Probing the Open Global Health Chemical Diversity Library for Multistage-Active Starting Points for Next-Generation Antimalarials” (ACS Infect Dis, 2020).
# Screen size: about 69,000 compounds; about 8,600 (12%) showed an effect of 50% or more. The list comes from a sample in which strong results are over-represented; it also holds similar structures and randomly drawn compounds.
# Tested on: Plasmodium berghei
# Assay: Screen against P. berghei liver stage (PbLuc), transformed with Luciferase, at 10uM
# Type: functional, HepG2
# Settings: tested at 10 uM
row,SMILES,INHIBITION [%]
1,NC(=O)CN1CCCN(C(=O)CCOc2ccccc2Cl)CC1,29.7
2,COC(=O)c1cccc(CNC(=O)NCCC(F)(F)F)c1,41.4
3,COc1ccc(CN2CCC3(CC2)CCN(c2cnn(C)c2)C3=O)cc1,43.9
4,CC(=O)NCc1noc2c1CN(Cc1ccsc1)CC2,64.5
5,COCC(=O)N[C@H](C(=O)NC(C)c1cccc(C)c1C)C(C)C (stereo not given in full),28.7
6,O=C(CCCN1CCCCC1)N1CCC(c2nnc[nH]2)CC1,-7.53
7,Cc1nc(C2CCCN2C(=O)c2ccccc2)ncc1C(N)=O (stereo not given),40.4
8,Cc1ccoc1C1=NNC(=CN2CCOC(Cn3cccn3)C2)O1 (stereo not given),-50.5
9,CN(C)C(=O)COCc1cncc2c1CCN(Cc1ccccc1)C2,-45.5
10,CC(=O)N1CCN(c2ncnc3cc4c(cc23)OCCO4)CC1,36.6
11,Cc1noc(C)c1CN1CCn2cc(CN3CCCCC3)nc2C1,-33.1
12,CSCCC(NC(N)=O)C(=O)NCc1ccc(-n2cccn2)cc1 (stereo not given),56.6
13,COc1cc(C(=O)NC(C)(C)CN2CCN(C)CC2)c2ccccc2n1,28.05
14,O=C(Nc1ccc(-n2cccn2)cc1)N1CCOCC(O)C1 (stereo not given),53.6
15,Cc1ccc2oc(CNC(C)c3nnc4n3CCCC4)cc2c1 (stereo not given),50.1
16,COC[C@@H]1CCC[C@@]12CN(C(=O)N1CCCC1)CCO2,52.1
17,CC(O)CN1CCN(C(=O)c2cc(Cl)cc3cccnc23)CC1 (stereo not given),2.75
18,CCOc1ncccc1C(=O)N(C)C1CCN(c2ccccn2)CC1,15.6
19,CN1CCN(c2cc(CNC(=O)c3ccc(Cl)o3)ccn2)CC1,38.45
20,CCc1nccn1C1CCCN(C(=O)c2cnn3cccnc23)C1 (stereo not given),55.4

row,SMILES,INHIBITION [%]
1,Cn1cc(N2C(=O)CC[C@@H]3[C@H]2CCN3Cc2nccs2)cn1,22.4
2,O=C(Cc1cc(-c2ccc3c(c2)OCO3)on1)NC1CCCC1,14.6
3,CO[C@H]1CN(Cc2ccccc2F)[C@@H]2CCCO[C@H]12,68.8
4,CC(C)Nc1cc(-c2c[nH]nc2C2CCN(C(=O)C3CCC3)C2)ccn1 (stereo not given),88.45
5,COc1ccccc1C(=O)N1CCN(C(=O)CCCc2cn[nH]c2)CC1,32
6,O=C(NCC(=O)N1CCCCC1)c1sccc1C1CC1,17.2
7,c1ccc2c(c1)CC(CNCc1ccncc1)(N1CCCCC1)C2,12.3
8,Cc1nc(N2CCCC2)nc2c1CCN(Cc1ccoc1)CC2,8.03
9,Cc1nn(C)c(N(C)C)c1CNCc1cccc(Cn2ccnc2)c1,-31.5
10,CCN(C)CC1CCN(c2ncc(Br)cn2)C1 (stereo not given),26
11,COC(CNC(=O)C1CCCC1)c1ccc(C)s1 (stereo not given),24.7
12,O=C([C@H]1CCCO1)N1CC[C@H](O)[C@@H]1Cc1ccncc1,33.2
13,CCc1noc(C(C)N2CCN(Cc3noc(C)n3)CC2)n1 (stereo not given),61.3
14,Cc1ccsc1CN(C)c1nc2c(cnn2C(C)(C)C)c(=O)[nH]1,70.7
15,CCS(=O)(=O)CCNC(=O)[C@@]12CNC[C@@H]1CN(C1CCCC1)C2,30.8
16,O=S(=O)(CCCS(=O)(=O)c1ccc2c(c1)OCCCO2)c1ccccc1,-46.8
17,CCOc1nnc(CN(CC)CC(=O)Nc2c(F)cccc2F)s1,69.1
18,CCC(C)NC(=O)Nc1ccc(CN2CCOC2=O)cc1 (stereo not given),29
19,CC(=O)Nn1c(C)cc(CN2CCC(C(=O)N3CCCC3)CC2)c1C,52.8
20,CCc1nc(C2CCCN2Cc2ccno2)no1 (stereo not given),19.6

row,SMILES,INHIBITION [%]
1,CCCC(C)C(=O)NCc1cn2cc(Br)ccc2n1 (stereo not given),-19
2,Cn1cc(-c2nc(CN3CCN(CCO)CC3)cs2)cn1,-0.847
3,COc1cccc(CNC(C)Cn2cccn2)c1OC (stereo not given),20.9
4,Cc1cccc(S(=O)(=O)NCC(C)N2CCN(C)CC2)c1Cl (stereo not given),-38.2
5,Cc1cc2n(n1)[C@@H](C(F)(F)F)C[C@@H](C1CCCN(C(=O)C(C)C)C1)N2 (stereo not given in full),1.5
6,Cc1noc([C@H]2C[C@@H]3CCN(CC4CC4)C[C@H]3O2)n1,-5.29
7,O=S(=O)(C1CC1)N1CC[C@]2(C[C@@H](Oc3ccccn3)CO2)C1,17.3
8,CCN1C(=O)CCC12CCC(NC(=O)c1ccncc1F)CC2 (stereo not given),38.3
9,CC1CCN(C(CNC(=O)CCn2cccn2)c2cccs2)CC1 (stereo not given),40.7
10,Cc1ccccc1C1CCN(CCn2cc(-c3cccc(O)c3)nn2)C1 (stereo not given),59.3
11,CN(CC(=O)NCc1ccco1)Cc1nc2c(s1)CCCC2,40.8
12,OC(CN1CCOCC1)CN1CCc2c(ncn2C2CC2)C1 (stereo not given),13.5
13,CCc1ccc(CN2CC[C@@H]3CN(S(C)(=O)=O)CCO[C@@H]3C2)o1,42.6
14,CC(C)NC1CCc2c(ccc(=O)n2CC2CC2)C1 (stereo not given),47.4
15,Cc1cc(-c2cnc(NC3CCCC3)nc2-c2ccco2)on1,-18.9
16,CCC(Nc1nc(CCN)nc2ccccc12)c1cccs1 (stereo not given),51.1
17,c1cncc(CN2CCn3cc(Cn4cccn4)nc3C2)c1,31.7
18,CC(NCc1cccc(Cl)c1)c1ccc(OCC(=O)NC2CC2)cc1 (stereo not given),13.3
19,c1coc(CN2CCO[C@H]3[C@H](OCC4CC4)CC[C@@H]32)c1,-2.27
20,CC1c2ncc(COc3cccnc3)n2CCN1C(=O)C1=CCCC1 (stereo not given),-7.11
